High-throughput results from PubChem.
A selection: hits, their analogues and other compounds. The true share with any hit is near 5.7%.
HP1b chromo inh = HTS for Inhibitors of HP1-beta Chromodomain Interactions with Methylated Histone Tails | 0.56% of 390,000 active | Chromobox protein homolog 1 (Homo sapiens), P83916 | Potency, µM (top dose mostly 114 µM), usual class: inhibitors | AlphaScreen HP1-beta / biotin-H3K9me3 peptide binding; note: nearly all actives have a fitted effect of over 70% in size
Target sequence (P83916 whole entry, looked up): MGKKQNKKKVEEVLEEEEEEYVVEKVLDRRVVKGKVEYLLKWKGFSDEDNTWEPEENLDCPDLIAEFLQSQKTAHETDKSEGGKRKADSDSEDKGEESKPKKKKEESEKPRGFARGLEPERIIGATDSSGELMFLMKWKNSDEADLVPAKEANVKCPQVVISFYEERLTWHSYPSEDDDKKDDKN
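Compound inhibition of the preformed complex between 50 nM HP1-beta and 50 nM biotinylated H3K9me3 peptide was read by AlphaScreen. Buffer was PBS pH 7.4 with 0.01% Tween-20. Incubations ran 30 min at room temperature, with 10 ug/mL donor/acceptor beads.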
L3MBTL1 block = qHTS Assay for the Inhibitors of L3MBTL1. Potency, µM (titrated, usually from 57.1 µM), usual class: inhibitors. AID 485360, 2010. 0.66% of 230,000 active. Lethal(3)malignant brain tumor-like protein 1 (Homo sapiens), Q9Y468. AlphaScreen L3MBTL1–H3K9me1 peptide binding; note: nearly all actives have a fitted effect of over 60% in size
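AlphaScreen proximity signal between nickel-chelate acceptor and streptavidin donor beads (final 10 ug/mL) reports binding of 50 nM L3MBTL1 to 75 nM biotin-H3 K9me1 peptide; complex incubated with compounds 30 min at room temperature; cefsulodin titration as control.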
JMJD2A Tudor inh = qHTS Assay for Inhibitors of JMJD2A-Tudor Domain. Lysine-specific demethylase 4A (Homo sapiens), O75164. AlphaScreen JMJD2A-Tudor / H3K4me3 peptide binding. Potency, µM (highest dose often 114 µM), actives largely listed as inhibitors. 4.4% of 390,000 active; note: nearly all actives have a fitted effect of over 50% in size
JMJD2E inh = qHTS Assay for Inhibitors of Human Jumonji Domain Containing 2E (JMJD2E) | Lysine-specific demethylase 4E (Homo sapiens), B2RXH2 | JMJD2E catalytic domain, FDH-coupled NADH fluorescence (FDH is formaldehyde dehydrogenase) | Potency, µM (series often up to 57.1 µM), usual class: inhibitors | 1.6% of 230,000 active | AID 2147, 2009; active = well fitted inhibition curve with a large enough effect, not every such curve was filed as active; inconclusive = small, poorly fitted or top-dose-only effect, or another doubt; inactive = no such curve, though single readings can be large or run the other way; note: nearly all actives have a fitted effect of over 50% in size
PI5P4Ka inh = qHTS for Inhibitors of phosphatidylinositol 5-phosphate 4-kinase (PI5P4K). Phosphatidylinositol 5-phosphate 4-kinase type-2 alpha (Homo sapiens), P48426. PI5P4Kalpha enzyme, ADP-Glo luminescence, 60 min; stronger effect = lower value. max response, %. 1.2% of 330,000 active. AID 652105, 2013; active = max response of -50% or lower; inconclusive = between -30% and -50%; inactive = -30% or higher; note: value at the top dose of about 77 µM
Target sequence (P48426 whole entry, looked up): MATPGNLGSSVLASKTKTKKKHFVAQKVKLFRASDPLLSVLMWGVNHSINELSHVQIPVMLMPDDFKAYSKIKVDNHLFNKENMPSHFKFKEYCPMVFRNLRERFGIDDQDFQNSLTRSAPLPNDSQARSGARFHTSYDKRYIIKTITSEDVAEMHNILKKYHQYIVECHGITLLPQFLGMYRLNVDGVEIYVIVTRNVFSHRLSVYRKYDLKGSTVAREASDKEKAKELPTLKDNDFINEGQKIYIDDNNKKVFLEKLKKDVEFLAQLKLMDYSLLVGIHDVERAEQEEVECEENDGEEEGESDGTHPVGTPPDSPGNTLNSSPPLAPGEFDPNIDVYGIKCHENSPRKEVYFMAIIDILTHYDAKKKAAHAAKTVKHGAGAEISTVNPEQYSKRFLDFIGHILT
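Quantitative HTS of the MLSMR library against PI5P4Kalpha with substrate. ATP added last at 5 microM final; room temperature, 60 minutes. Remaining ATP depleted, ADP converted and read as luminescence.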
BAZ2B inh = qHTS Assay for Inhibitors of BAZ2B | Bromodomain adjacent to zinc finger domain protein 2B (Homo sapiens), Q9UIF8 | AlphaScreen BAZ2B-H3K14Ac peptide displacement | Potency, µM (titrated, usually from 114 µM), hits mostly inhibitors | 4.4% of 360,000 active | AID 504333, 2011; note: nearly all actives have a fitted effect of over 60% in size
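Inhibition is scored as reduced AlphaScreen emission. The BAZ2B/b-H3(5-23)K14Ac complex (50 nM each) in PBS pH 7.4, 0.01% Tween-20 meets compound (up to 110 uM) for 30 min at RT before bead addition.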
Large screens that a line does not name were inactive. Unless noted, calls come from the whole dose curve; as a rule, active = well fitted inhibition curve with a large enough effect; inconclusive = small, poorly fitted or top-dose-only effect; inactive = no such curve, though single readings can be large or run the other way.

Cc1cccc(CN(C)CCc2ccccn2)c1	HP1b chromo inh inconclusive, JMJD2A Tudor inh 3.2µM, BAZ2B inh inconclusive (no result: PI5P4Ka inh)
CCOC(=O)c1ccc(-n2c(N)c(C(=O)OC)c3nc4ccccc4nc32)cc1	none (no result: L3MBTL1 block, JMJD2E inh, PI5P4Ka inh)
CC(=O)Nc1ccc(S(=O)(=O)NCC(CCC(=O)O)C(F)(F)F)cc1 (configuration not stated)	JMJD2A Tudor inh 16µM, PI5P4Ka inh inconclusive
N#CCC(=O)Nc1ccc(C(=O)OCC(=O)N=c2sccn2Cc2ccccc2Cl)cc1	PI5P4Ka inh -53 (no result: JMJD2E inh)
CCOCCCn1c(SCC(=O)Nc2ccc(C)cc2)nc2ccccc2c1=O	none (no result: L3MBTL1 block, JMJD2E inh, PI5P4Ka inh)
CCOc1ccc(NCc2cccn2-c2nnc(N3CCC(C(=O)NCCCN4CCCCC4)CC3)s2)cc1	HP1b chromo inh inconclusive, JMJD2A Tudor inh 50µM, BAZ2B inh 40µM (no result: L3MBTL1 block, JMJD2E inh)
Cc1ccc(CS(=O)(=O)Cc2ccc(C(=O)NCCCN3CC(C)CC(C)C3)o2)cc1 (configuration not stated)	none (no result: L3MBTL1 block, JMJD2E inh)
CCCC(NC(=O)Cc1c(C)c2cc3c(C)c(C)oc3c(C)c2oc1=O)C(=O)N[C@@H](Cc1ccccc1)C(=O)O (some centres not stated)	HP1b chromo inh inconclusive, JMJD2A Tudor inh 56µM, BAZ2B inh 50µM (no result: L3MBTL1 block, JMJD2E inh)
O=S(=O)(c1cccc(C(F)(F)F)c1)N1CCN(c2ccccc2)CC1	none (no result: L3MBTL1 block, PI5P4Ka inh)
COc1ccc(Cn2c(C(=O)O)c(CNCc3ccc(SC)cc3)c3ccc(OC)cc32)cc1	BAZ2B inh inconclusive (no result: L3MBTL1 block, JMJD2E inh, PI5P4Ka inh)
Cc1cc(N/N=C/c2ccc(N(C)C)cc2)nc(NCc2ccccc2)n1	L3MBTL1 block inconclusive, JMJD2A Tudor inh inconclusive, JMJD2E inh inconclusive, BAZ2B inh 13µM
O=S(=O)(Cc1ccccc1)NCC1CCCN(Cc2ccc(F)c(F)c2)C1 (configuration not stated)	none
CCOC(=O)c1cc(-c2ccc(F)cc2)n(CC(=O)NC2CCCCC2)c1C	none (no result: L3MBTL1 block, JMJD2E inh, PI5P4Ka inh)
O=C(c1cc2ncccn2n1)N1CCc2c([nH]c3ccccc23)C1c1ccccc1F (configuration not stated)	JMJD2A Tudor inh inconclusive
Cc1cc(NC(=O)CSc2nc3ccsc3c(=O)n2Cc2ccccn2)n[nH]1	BAZ2B inh 79µM (no result: PI5P4Ka inh)
COc1ccc(-c2nn(-c3ccccc3)cc2/C=C2/SC(=S)N(CCC(=O)O)C2=O)cc1	HP1b chromo inh 35µM, JMJD2A Tudor inh 20µM, BAZ2B inh 18µM (no result: L3MBTL1 block, JMJD2E inh)
Cc1cc(Br)ccc1OCCCCN1CCC(C)CC1	HP1b chromo inh inconclusive, JMJD2A Tudor inh 2.5µM, JMJD2E inh inconclusive, BAZ2B inh inconclusive
Cc1cc2cc(C(=O)N3CCc4c([nH]c5ccccc45)C3c3ccccn3)ccc2o1 (configuration not stated)	JMJD2A Tudor inh 35µM, JMJD2E inh inconclusive, BAZ2B inh 40µM (no result: L3MBTL1 block)
Brc1ccc(C2=Nc3cccc4cccc(c34)N2)o1	HP1b chromo inh 45µM, JMJD2A Tudor inh inconclusive, BAZ2B inh inconclusive
COc1ccc2oc(C(=O)Nc3nc(-c4ccccn4)cs3)c(C)c2c1	L3MBTL1 block 25µM, PI5P4Ka inh inconclusive (no result: JMJD2E inh)
CCCCN1CCc2c([nH]c3c(C)cccc23)C1=O	HP1b chromo inh inconclusive, JMJD2A Tudor inh 20µM, JMJD2E inh inconclusive, PI5P4Ka inh inconclusive
CCOc1ccc(Nc2nc(N)nc(CN3CCN(c4ccccc4F)CC3)n2)cc1	JMJD2A Tudor inh inconclusive, BAZ2B inh 56µM
O=[N+]([O-])c1cccc(-c2csc(Nc3ccccc3)n2)c1	JMJD2A Tudor inh inconclusive, BAZ2B inh inconclusive
CNc1nc(-c2ccccc2)[n+](-c2ccc(C)cc2)s1	HP1b chromo inh 11.2µM, JMJD2A Tudor inh 20µM, PI5P4Ka inh -99.1, BAZ2B inh 7.94µM
C/C(=N\NC(=S)NC1CCCCC1)c1cccs1	HP1b chromo inh inconclusive, JMJD2A Tudor inh inconclusive, BAZ2B inh 50µM
CCN(C(=O)CSc1nc2ccccc2n1CC(=O)Nc1cccc(C#N)c1)c1ccccc1	none (no result: L3MBTL1 block, JMJD2E inh, PI5P4Ka inh)
COCCCNC(=O)NC(CCC(C)C)c1c(-n2cccc2)sc2c1CCN(C)C2 (configuration not stated)	none (no result: L3MBTL1 block, JMJD2E inh, PI5P4Ka inh)
